The structures appear in SMILES notation.

For assay [1], the target named is Serine/threonine-protein kinase 26 (Homo sapiens) (UniProt Q9P289). The conditions noted are these: at 1 µM.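 Further: mean inhibition of MST4 kinase activity, reported from the GSK PKIS inhibitor-set screening panel.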
The target in assay [2] is Serine/threonine-protein kinase PAK 1 (Homo sapiens) (UniProt Q13153). The conditions noted are these: at 0.1 µM.
The target is the same in assay [3]. The conditions noted are these: at 1 µM.
The target of assay [4] is Serine/threonine-protein kinase PAK 2 (Homo sapiens) (UniProt Q13177). The conditions noted are these: at 0.1 µM.
Assay [5] has the same target. The conditions noted are these: at 1 µM.
For assay [6], the target named is Serine/threonine-protein kinase PAK 3 (Homo sapiens) (UniProt O75914). To be noted: at 0.1 µM.
Assay [7] has the same target. To be noted: at 1 µM.
Assay [8] addresses Serine/threonine-protein kinase PAK 5 (Homo sapiens) (UniProt Q9P286). To be noted: at 1 µM.
The target of assay [9] is Serine/threonine-protein kinase PAK 6 (Homo sapiens) (UniProt Q9NQU5). To be noted: at 0.1 µM.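 Further: mean PAK6 inhibition reported from the GSK PKIS screen.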
Assay [10] has as its target Serine/threonine-protein kinase PAK 5 (Homo sapiens) (UniProt Q9P286). The conditions noted are these: at 0.1 µM.

Serine/threonine-protein kinase PAK 3 (Homo sapiens), sequence (O75914 whole entry, looked up): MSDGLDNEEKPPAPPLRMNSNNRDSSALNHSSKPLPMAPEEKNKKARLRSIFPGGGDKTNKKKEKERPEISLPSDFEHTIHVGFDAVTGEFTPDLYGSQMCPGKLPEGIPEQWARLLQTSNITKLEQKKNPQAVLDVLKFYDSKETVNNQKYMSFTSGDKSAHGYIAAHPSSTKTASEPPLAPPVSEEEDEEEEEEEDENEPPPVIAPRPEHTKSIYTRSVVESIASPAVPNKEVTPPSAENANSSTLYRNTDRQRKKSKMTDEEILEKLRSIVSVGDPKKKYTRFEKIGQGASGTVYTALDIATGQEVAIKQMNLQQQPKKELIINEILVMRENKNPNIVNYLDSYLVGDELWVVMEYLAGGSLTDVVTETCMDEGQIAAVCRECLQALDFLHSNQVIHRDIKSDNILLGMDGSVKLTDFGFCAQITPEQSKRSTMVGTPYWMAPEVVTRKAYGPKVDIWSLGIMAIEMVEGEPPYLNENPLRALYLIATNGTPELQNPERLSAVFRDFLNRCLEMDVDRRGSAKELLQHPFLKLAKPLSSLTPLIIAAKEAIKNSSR
Serine/threonine-protein kinase 26 (Homo sapiens), sequence (Q9P289 2-416 limits assumed): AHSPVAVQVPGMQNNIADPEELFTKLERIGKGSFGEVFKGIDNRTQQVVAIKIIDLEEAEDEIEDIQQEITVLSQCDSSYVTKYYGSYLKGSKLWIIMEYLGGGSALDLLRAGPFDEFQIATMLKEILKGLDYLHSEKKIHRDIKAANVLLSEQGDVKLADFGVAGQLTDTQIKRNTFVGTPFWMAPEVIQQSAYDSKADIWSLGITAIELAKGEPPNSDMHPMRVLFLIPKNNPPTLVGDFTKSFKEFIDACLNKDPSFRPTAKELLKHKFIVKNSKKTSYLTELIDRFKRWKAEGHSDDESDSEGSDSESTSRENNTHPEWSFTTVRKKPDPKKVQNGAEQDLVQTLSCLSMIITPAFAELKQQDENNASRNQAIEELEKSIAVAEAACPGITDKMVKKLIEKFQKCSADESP
Serine/threonine-protein kinase PAK 2 (Homo sapiens), sequence (Q13177 whole entry): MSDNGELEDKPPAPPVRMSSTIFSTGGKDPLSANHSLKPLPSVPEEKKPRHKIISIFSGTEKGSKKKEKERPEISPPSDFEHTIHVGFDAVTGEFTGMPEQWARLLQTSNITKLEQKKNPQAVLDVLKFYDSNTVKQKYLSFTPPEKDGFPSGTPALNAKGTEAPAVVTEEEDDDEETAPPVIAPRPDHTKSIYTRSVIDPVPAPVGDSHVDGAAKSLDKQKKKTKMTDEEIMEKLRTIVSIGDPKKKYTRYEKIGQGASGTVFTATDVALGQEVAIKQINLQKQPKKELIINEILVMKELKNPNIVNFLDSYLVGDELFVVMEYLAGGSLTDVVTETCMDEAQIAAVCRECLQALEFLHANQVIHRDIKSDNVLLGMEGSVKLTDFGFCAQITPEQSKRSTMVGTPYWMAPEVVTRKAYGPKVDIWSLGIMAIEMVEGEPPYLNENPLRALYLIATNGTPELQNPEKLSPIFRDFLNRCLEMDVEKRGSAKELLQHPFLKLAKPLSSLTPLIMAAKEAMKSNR
Serine/threonine-protein kinase PAK 6 (Homo sapiens), sequence (Q9NQU5 whole entry, looked up): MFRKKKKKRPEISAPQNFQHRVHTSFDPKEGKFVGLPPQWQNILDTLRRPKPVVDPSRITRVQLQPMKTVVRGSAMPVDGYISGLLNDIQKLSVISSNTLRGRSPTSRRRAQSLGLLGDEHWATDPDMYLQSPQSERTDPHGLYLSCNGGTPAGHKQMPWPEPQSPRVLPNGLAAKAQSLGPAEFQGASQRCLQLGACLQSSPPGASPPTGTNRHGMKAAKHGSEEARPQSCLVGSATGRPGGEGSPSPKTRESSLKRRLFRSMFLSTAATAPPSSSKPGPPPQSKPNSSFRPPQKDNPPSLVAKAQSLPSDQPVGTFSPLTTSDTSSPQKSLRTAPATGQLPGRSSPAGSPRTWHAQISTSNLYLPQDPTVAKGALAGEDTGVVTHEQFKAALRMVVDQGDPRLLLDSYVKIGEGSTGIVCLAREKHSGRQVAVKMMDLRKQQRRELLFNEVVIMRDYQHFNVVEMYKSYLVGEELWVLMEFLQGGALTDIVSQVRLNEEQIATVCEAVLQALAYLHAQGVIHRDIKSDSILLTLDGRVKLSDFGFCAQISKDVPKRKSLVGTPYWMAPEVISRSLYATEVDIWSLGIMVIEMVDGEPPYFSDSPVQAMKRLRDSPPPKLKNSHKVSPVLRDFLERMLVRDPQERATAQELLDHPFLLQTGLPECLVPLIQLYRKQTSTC
Serine/threonine-protein kinase PAK 5 (Homo sapiens), sequence (Q9P286 whole entry, looked up): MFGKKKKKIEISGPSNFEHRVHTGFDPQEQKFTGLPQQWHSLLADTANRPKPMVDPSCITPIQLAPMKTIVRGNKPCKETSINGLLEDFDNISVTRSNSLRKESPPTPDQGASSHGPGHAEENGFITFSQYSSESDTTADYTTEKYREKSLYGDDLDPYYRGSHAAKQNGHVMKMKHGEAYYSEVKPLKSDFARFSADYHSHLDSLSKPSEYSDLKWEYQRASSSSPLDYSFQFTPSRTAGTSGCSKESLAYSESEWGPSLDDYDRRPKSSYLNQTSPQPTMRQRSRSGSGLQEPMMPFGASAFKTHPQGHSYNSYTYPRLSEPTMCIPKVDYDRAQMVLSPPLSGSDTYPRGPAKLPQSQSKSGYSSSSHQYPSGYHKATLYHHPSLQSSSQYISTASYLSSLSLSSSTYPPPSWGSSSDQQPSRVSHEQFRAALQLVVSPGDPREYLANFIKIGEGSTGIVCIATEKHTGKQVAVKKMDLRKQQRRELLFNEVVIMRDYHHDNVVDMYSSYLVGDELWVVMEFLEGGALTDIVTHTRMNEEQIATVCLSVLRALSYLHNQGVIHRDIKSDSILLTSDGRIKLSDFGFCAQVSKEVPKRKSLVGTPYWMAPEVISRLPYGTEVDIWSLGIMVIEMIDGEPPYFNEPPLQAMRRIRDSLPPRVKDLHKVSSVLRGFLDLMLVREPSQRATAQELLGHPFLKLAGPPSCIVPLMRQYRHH
Serine/threonine-protein kinase PAK 1 (Homo sapiens), sequence (Q13153 whole entry): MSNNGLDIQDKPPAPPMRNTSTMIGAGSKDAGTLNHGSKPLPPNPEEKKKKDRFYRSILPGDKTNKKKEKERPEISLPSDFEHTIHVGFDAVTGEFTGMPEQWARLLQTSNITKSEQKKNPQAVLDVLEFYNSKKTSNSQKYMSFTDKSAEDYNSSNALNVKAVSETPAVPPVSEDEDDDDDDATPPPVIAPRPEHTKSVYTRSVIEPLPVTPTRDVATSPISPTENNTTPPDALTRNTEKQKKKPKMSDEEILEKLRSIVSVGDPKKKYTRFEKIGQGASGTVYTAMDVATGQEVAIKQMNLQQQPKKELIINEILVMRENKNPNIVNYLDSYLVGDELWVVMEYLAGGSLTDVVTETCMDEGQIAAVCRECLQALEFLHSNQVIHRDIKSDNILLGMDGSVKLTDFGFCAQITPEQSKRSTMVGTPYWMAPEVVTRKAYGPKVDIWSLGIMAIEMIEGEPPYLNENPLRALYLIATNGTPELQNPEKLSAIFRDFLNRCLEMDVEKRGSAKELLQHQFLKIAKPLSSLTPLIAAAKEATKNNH

As to `COc1cc(C=NNc2ncnc3c2cnn3Cc2ccccc2)ccc1O`, the inhibition in [1] was 2.28%; in [2], 0.64%; in [3], -2.75%; in assay [4] it was -2.02%; in assay [5], -0.63%; in assay [6], -5.99%. The inhibition in [7] was -4.57%; in [8], -5.56%; in [9], -0.81%.
Turning to `CCn1c(-c2nonc2N)nc2c(C#CCN)ncc(OCCCN)c21`, the inhibition in [1] is 2.79%; in assay [2], -1.61%; in assay [3] it was 2.32%; in assay [4], -1.05%; in assay [5] it was -1.34%; in assay [6], -1.06%. The inhibition in assay [7] was -0.65%; in [10] it was 3.08%; in assay [8], 3.52%; in [9], 17%.
In the case of `COc1cccc(-n2ncc3c(N/N=C/c4ccncc4)ncnc32)c1`, the inhibition is 7.18% in assay [1]; 5.78% in assay [2]; 7.75% in assay [3]; 3.04% in assay [4]; 2.37% in assay [5]; 5.73% in assay [6]. In addition, the inhibition is 5.78% in assay [7], 0.19% in assay [10], 6.09% in assay [8] and -2.81% in assay [9].
On to `Nc1nonc1-c1nc2cnccc2n1C1CCCCC1`, for which the inhibition was 3.95% in assay [1]; -0.52% in assay [2]; -1.25% in assay [3]; -2.06% in assay [4]; -1.54% in assay [5]; -3.57% in assay [6]. The inhibition in assay [7] is -2.19%; in assay [10] it was -7.66%; in assay [8], -4.63%; in [9] it was -0.28%.
For the compound `CCn1c(-c2nonc2N)nc2c(C#CC(C)(C)O)ncc(OC[C@@H]3CCCN3)c21`, the inhibition is -0.64% in [1]; -0.64% in assay [2]; 7.58% in assay [3]; 1.99% in assay [4]; 16.6% in [5]; 0.61% in assay [6]. In addition, the inhibition amounted to 4.06% in assay [7], 12.6% in assay [10], 49.8% in assay [8] and 19.1% in assay [9].
Regarding `COc1cc2c(cc1Nc1nc(Nc3ccsc3C(N)=O)c3cc[nH]c3n1)N(C(=O)CN(C)C)CCC2`, the inhibition is 0.17% in assay [1]; -0.61% in assay [2]; 0.73% in assay [3]; 1.88% in assay [4]; 2.11% in assay [5]; 3.92% in [6]. In addition, the inhibition is 7.24% in assay [7], -1% in [10], -3.49% in [8] and 4.98% in [9].
On to `CCn1c(-c2nonc2N)nc2c(C#CC(C)(C)O)ncc(OCC3CCNCC3)c21`, for which the inhibition is 3.31% in [1]; 5.46% in [2]; 7.18% in [3]; 2.42% in assay [4]; 12.7% in [5]; 5.37% in [6]. In addition, the inhibition in [7] stood at 7.15%; in assay [10] it was 48.8%; in [8], 76%; in assay [9] it was 19.2%.
Turning to `NS(=O)(=O)c1ccc(-c2ccc3c(NC(=O)C4CC4)n[nH]c3c2)cc1`, the inhibition in assay [1] was -2.58%; in assay [2], 6.54%; in assay [3] it was 2.13%; in assay [4], 1.52%; in [5], 2.07%; in assay [6] it was 2.48%. The inhibition in assay [7] came to 4.17%; in [10] it was 1.07%; in assay [8] it was 2.99%; in assay [9] it was 7.47%.
As to `COc1cccc(COc2cc(-n3cnc4ccccc43)sc2C(N)=O)c1`, the inhibition in assay [1] was -1.08%; in assay [2], 0.1%; in assay [3], 2.97%; in assay [4] it was 0.38%; in [5], 0.1%; in assay [6] it was 0.88%. Further, the inhibition in [7] was 1.18%; in [10] it was -2.95%; in assay [8] it was -5.64%; in assay [9], 1.2%.
Turning to `CCn1c(-c2nonc2N)nc2c(C#CC(C)(C)O)nc(O[C@@H](CN)c3ccccc3)cc21`, the inhibition in assay [1] is 10.8%; in assay [2], 0.39%; in [3], 14%; in assay [4], 7.41%; in assay [5] it was 48.9%; in [6] it was -0.59%. Further, the inhibition in [7] was 15.6%; in assay [10] it was 49.1%; in assay [8], 62.2%; in [9] it was 59.9%.
For `NS(=O)(=O)c1ccc(N/C=C2\C(=O)Nc3ccc4ncsc4c32)cc1`, the inhibition in [1] was found to be 74.5%; in assay [2], 4.98%; in assay [3], 7.33%; in assay [4] it was 1.87%; in [5], 2.66%; in [6] it was 5.48%. Besides, the inhibition was 5.62% in [7], 2.66% in [10], 4.51% in assay [8] and -9.73% in assay [9].
As to `NC(=O)c1sc(-n2cnc3cc(C(F)(F)F)ccc32)cc1OCc1ccccc1Br`, the inhibition was 3.19% in assay [1]; 1.15% in assay [2]; 2.03% in assay [3]; -0.71% in assay [4]; -1.57% in [5]; 1.59% in [6]. Further, the inhibition in assay [7] turned out to be 0.61%; in assay [10], 1.54%; in assay [8], 0.39%; in [9], 3.56%.
Turning to `Fc1ccc(-c2ncn(C3CCNCC3)c2-c2ccnc(Oc3ccccc3)n2)cc1`, the inhibition in assay [1] was found to be 0.32%; in assay [2], 3.79%; in [3], 1.88%; in assay [4], 0.54%; in [5] it was 1.48%; in [6], 1.85%. For the same compound, the inhibition is 3.31% in assay [7], 2.66% in assay [10], 2.03% in assay [8] and -8.85% in [9].
Regarding `Cc1cc(-c2ccco2)cc(C)c1/C=C/c1cncc(-c2nn[nH]n2)c1`, the inhibition in [1] is 11.6%; in assay [2] it was 1.26%; in [3], 2.13%; in assay [4] it was -1.09%; in [5], -0.44%; in assay [6] it was 0.76%. Further, the inhibition in assay [7] is 0.92%; in [10], -7.1%; in assay [8] it was -2.25%; in [9] it was 5.79%.
